aSyn UTR act: Activators via SNCA 5'UTR binding, MLPCN; alpha-synuclein 5'UTR reporter, activators screen; activity score, % (tested at 7.5 µM), hits read low; 300,000 compounds, 7.1% hits; in the data active = activity score below about -60%
Active calls of the source: *. These entries were drawn from the full list.

For [2H]C(CCOS(N)(=O)=O)c1ccc(C(C)(C)C)cc1 (stereo not drawn) the results were aSyn UTR act 80.0.
`CSc1ccccc1C(=O)NCCSc1ccccc1` gave aSyn UTR act -65.5*.
For Cc1cc(=O)oc2cc(NC(=O)c3ccnn3C)ccc12 the results were aSyn UTR act -135.3*.
`O=C(Oc1ccc(OC(=O)C2CCC2)cc1)C1CCC1` gave aSyn UTR act -65.1*.
Screening Nc1c(C(=O)Nc2ccc(Br)cc2)sc2nc(-c3ccco3)ccc12 returned aSyn UTR act -170.8*.
Cc1cc2oc(=O)cc(CN(C)Cc3ccccc3F)c2cc1Cl was read as aSyn UTR act -79.6*.
`Cc1ccnc(Nc2nc(-c3ccc(O)cc3O)cs2)c1` gave aSyn UTR act -136.3*.
For N#C/C(=C\c1ccc(N2CCCCC2)o1)C(=O)Nc1cccc(Br)c1 the results were aSyn UTR act -178.2*.
For CCCCC[n+]1ccn(C2=C([O-])c3ccccc3C(=O)/C2=N\S(=O)(=O)c2ccc(Cl)cc2)c1 the results were aSyn UTR act 47.8.
c1ccc2oc(-c3ccn[nH]3)cc2c1 was read as aSyn UTR act -120.0*.
`FC(F)Oc1ccc(N=C2SCC3CCCCN23)cc1` (stereo not drawn) gave aSyn UTR act -206.2*.
Cc1ccc(SCc2cn3ccccc3n2)cc1 was read as aSyn UTR act -96.6*.
Cc1ccc2c(CNCc3ccccc3)cc(=O)oc2c1 was read as aSyn UTR act -64.8*.
COc1ccccc1/C=C/C(=O)N1CCC(c2ccccc2)C1 (stereo not drawn) was read as aSyn UTR act -176.5*.
Cc1nnc(NC(=O)c2csc3c2CCCC3)s1 was read as aSyn UTR act -99.5*.
`Cc1cccc(C)c1NC(=O)/C(C#N)=C/c1ccc(-c2ccc(C(=O)O)cc2)o1` gave aSyn UTR act -127.1*.
Screening Cc1ccc(-c2nc(C#N)c(NCc3cccc4c3OCO4)o2)cc1 returned aSyn UTR act -65.8*.
For COc1ccc(N=Nc2c(N)n[nH]c2N)cc1 the results were aSyn UTR act -84.6*.
`O=C(Nc1ccc(Cc2ccncc2)cc1)c1ccco1` gave aSyn UTR act -74.6*.
Screening C=CCn1c(=NC(=O)c2ccco2)sc2cc(C(=O)OC)ccc21 returned aSyn UTR act -76.6*.
For CCOC(=O)c1sc(-c2ccccc2)cc1N the results were aSyn UTR act -116.3*.
`COc1ccc(NC2=C(Cl)C(=O)N(CCc3ccccc3)C2=O)c(OC)c1` gave aSyn UTR act -177.3*.
CC#CC(=O)N1CCC(C(=O)Nc2ccc(Oc3ccccc3)nc2)CC1 was read as aSyn UTR act -175.2*.
For O=C(NC1CC1)c1ccc(-c2nc3ccccc3s2)s1 the results were aSyn UTR act 96.3.
O=Cc1c(OCc2ccccc2)ccc2ccccc12 was read as aSyn UTR act -130.5*.
`COc1ccccc1CNC(=O)CCCc1ccccc1` gave aSyn UTR act -68.5*.
`O=C(Nc1ccc2c(c1)oc1ccccc12)N1CCOCC1` gave aSyn UTR act -139.6*.
`COc1ccc(/C=C/c2ccc3ccccc3[n+]2C)cc1OC` gave aSyn UTR act -123.9*.
For COc1ccc2c(C)c(C)c(=O)oc2c1OC the results were aSyn UTR act -84.5*.
`COc1cc(CN2CCC(C(=O)NCCC(C)C)CC2)ccc1OCc1ccccc1` gave aSyn UTR act -173.0*.
C/C=C/c1ccc(OCCOc2cc(C=O)ccc2OC)c(OC)c1 was read as aSyn UTR act -104.6*.
For Clc1ncccc1-c1nc2ccccc2s1 the results were aSyn UTR act -148.7*.
NC(=S)N/N=C/c1coc2c(ccc3ccccc32)c1=O was read as aSyn UTR act -74.2*.
For O=C(CSc1ncnc2sc3c(c12)CCCC3)c1ccccc1 the results were aSyn UTR act -76.9*.
`Nc1c(N=Nc2cccc(Cl)c2)c(=O)[nH]n1-c1ccccc1` gave aSyn UTR act -66.1*.
For CCn1cc([N+](=O)[O-])c(C(=O)Nc2nc3ccc(OC)cc3s2)n1 the results were aSyn UTR act -83.9*.
Screening O=C(Nc1ccc(OC(F)(F)F)cc1)c1ccc2nc[nH]c2c1 returned aSyn UTR act -64.3*.
Screening O=C(COc1ccc(F)cc1Br)NCc1ccccn1 returned aSyn UTR act -88.4*.
`CC1(C)CN=C(N(Cc2ccccc2)C(=O)Nc2ccccc2)S1` gave aSyn UTR act -153.9*.
Screening O=C1c2ccccc2C(=O)c2c1ccc1c(=O)n(-c3ccccc3)[nH]c21 returned aSyn UTR act -109.7*.
`CCOC(=O)c1ccc(Nc2nc(N)c3cc(OC)c(OC)cc3n2)cc1` gave aSyn UTR act -104.3*.
CC(C)C(=O)NC(c1cccc([N+](=O)[O-])c1)c1ccc2cccnc2c1O (stereo not drawn) was read as aSyn UTR act 90.7.
CCOc1ccc(Nc2nc3ccccc3n3nnnc23)cc1 was read as aSyn UTR act -81.8*.
Cc1nc(-c2ccccn2)sc1C(=O)Nc1ccc(Cl)c(Cl)c1 was read as aSyn UTR act -78.4*.
COc1ccc(/C=C/C(=O)c2ccc3c(c2)OCO3)c(OC)c1 was read as aSyn UTR act -84.5*.
`CCN(C(=O)c1cc2c(=O)n3ccccc3nc2s1)C1CCCCC1` gave aSyn UTR act -71.0*.
For CSc1ccc(CNc2ccccn2)cc1 the results were aSyn UTR act -99.5*.
Screening O=C(O)c1ccccc1-c1ccccc1C(=O)Nc1ccc(-c2nc3cc(Cl)ccc3o2)cc1 returned aSyn UTR act -77.3*.
`COc1ccc(Oc2ccc(/C=C/C(=O)c3ccc(O)cc3)cc2[N+](=O)[O-])cc1` gave aSyn UTR act -97.1*.
`Nc1c(C(=O)N/N=C/c2ccccc2)cnn1-c1ccccc1` gave aSyn UTR act -107.7*.
For COc1ccc(Cc2nnc(NC(=O)c3ccco3)s2)cc1 the results were aSyn UTR act -62.1*.
Screening c1ccc2cc(-c3csnn3)ccc2c1 returned aSyn UTR act -74.5*.
For O=c1c2ccccc2nc(N/N=C/c2c(O)ccc3ccccc23)n1O the results were aSyn UTR act 82.2.
Screening Cc1nc(Nc2ccccc2)c2oc3ccc(Cl)cc3c2n1 returned aSyn UTR act -93.1*.
Screening Cc1noc(C(=O)Nc2cccc(Cl)c2)c1Cl returned aSyn UTR act -78.6*.
CC1(C)Cc2c(sc(NC(=O)COc3cccc4ccccc34)c2C#N)C(C)(C)N1 was read as aSyn UTR act 71.9.
Screening O=c1c2ccccc2nc2ccc(NCc3ccco3)nn12 returned aSyn UTR act -144.2*.
Screening CNc1nc(-c2ccc3c(c2)CCN3C(=O)CC(C)(C)C)c(C)s1 returned aSyn UTR act -117.8*.
`O=C(Nc1ccc(F)cc1F)c1noc2c1CCC2` gave aSyn UTR act -169.0*.
CCCC(=O)Nc1ccc(-c2nc3cc(C)c(C)cc3o2)cc1 was read as aSyn UTR act -110.4*.
O=C(COc1ccccc1Cl)Nc1ccc2oc(=O)ccc2c1 was read as aSyn UTR act -72.3*.
`Nc1cc(-c2ccc(Br)cc2)nn1Cc1ccccc1` gave aSyn UTR act -196.3*.
`Nc1nc(COc2ccc(Cl)cc2)cs1` gave aSyn UTR act -93.0*.
For CCc1nc(SCc2ccc(Cl)cc2)n[nH]1 the results were aSyn UTR act -49.4*.
`Cc1ccc(C(=O)Nc2ccc(N3CCCC3)cc2)cc1` gave aSyn UTR act -160.1*.
`Cc1ccc(NC(=O)c2ccc3nccnc3c2)c(C)c1` gave aSyn UTR act -101.6*.
`N#Cc1cnc(Nc2nc3ccccc3o2)nc1-c1ccccc1` gave aSyn UTR act -72.0*.

Assay outcomes from PubChem BioAssay.
